Source: PubChem BioAssay AID1159580 (chemical genetic matrix, 2015)
Where “and” joins values, the source holds several entries; their conditions need not be identical. Equal entries are not always repeated. Out of some 5,500 compounds screened, about 2,000 (36%) were called active. About 18% were inconclusive and are not listed. Rule as the data show it: active = normalized growth mostly below about 0.91 (no sharp cut-off); inconclusive = no clear call, values can overlap the other calls; inactive = mostly above about 0.92. The list shows a part of the results.

Assay: chemical genetic growth profiling, strain panel (AID 1159580);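 also: tested at 20 µM; growth read once vehicle control cultures reached saturation at 30 °C; 1 = growth at the plate median or of vehicle wells; lower values mean less growth of the strain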
Settings: S. cerevisiae deletion strains, growth OD
[1] = locus YAL013W, strain DEP1, active compounds read low
[2] = locus YAL040C, strain CLN3, active compounds read low
[3] = locus YCL061C, strain MRC1 (second series), active compounds read low
[4] = locus YDR363W, strain ESC2, active compounds read low
[5] = locus YER002W, strain NOP16, active compounds read low
[6] = locus YGR229C, strain SMI1, active compounds read low
[7] = locus YMR307W, strain GAS1, active compounds read low
[8] = locus YNL128W, strain TEP1, active compounds read low
[9] = locus YNL175C, strain NOP13, active compounds read low
[10] = locus YNL197C, strain WHI3, active compounds read low
[11] = locus YNL224C, strain SQS1, active compounds read low
[12] = locus YNL322C, strain KRE1, active compounds read low
[13] = locus YOR083W, strain WHI5 (second series), active compounds read low
[14] = locus YPL241C, strain CIN2, active compounds read low
[15] = locus YHR030C, strain SLT2, active compounds read low
[16] = locus YHR079C, strain IRE1, active compounds read low
[17] = locus YJL095W, strain BCK1, active compounds read low
[18] = locus YJR066W, strain TOR1, active compounds read low
[19] = locus YLR113W, strain HOG1, active compounds read low
[20] = locus YNL183C, strain NPR1, active compounds read low
[21] = locus YOR231W, strain MKK1, active compounds read low
[22] = locus YPL256C, strain CLN2, active compounds read low

Measured: normalized growth

CCCCN1CCC(COC(=O)c2cc(Cl)c(N)c3c2OCCO3)CC1
inactive: [1] 0.976 | [2] 0.973 | [3] 0.987 | locus YDR150W, strain NUM1, active compounds read low 0.997 | [4] 0.968 | [5] 0.987 | [6] 0.966 | [7] 0.989 | [8] 0.991 | locus YNL153C, strain GIM3, active compounds read low 0.996 | [9] 1 | [10] 0.991 | [11] 1.01 | [12] 0.982 | [13] 0.989 | [14] 0.993

CNC(=O)Oc1ccc2c(c1)[C@]1(C)CCN(C)[C@@H]1N2C
inactive: [1] 1.03 | locus YAL021C, strain ccr4, active compounds read low 1 | locus YAL026C, strain drs2, active compounds read low 1 | locus YAL030W, strain snc1, active compounds read low 1.02 | locus YBL061C, strain skt5, active compounds read low 1.02 | locus YBR009C, strain hhf1, active compounds read low 0.998 | locus YBR021W, strain FUR4, active compounds read low 0.99 | locus YBR023C, strain chs3, active compounds read low 1.02 | locus YBR171W, strain sec66, active compounds read low 1.03 | locus YBR229C, strain ROT2, active compounds read low 1.01 | locus YBR231C, strain swc5, active compounds read low 1.01 | locus YBR279W, strain paf1, active compounds read low 1.03 | locus YCL011C, strain gbp2, active compounds read low 1.03 | locus YCL016C, strain dcc1, active compounds read low 1.05 | locus YCL029C, strain bik1, active compounds read low 1.01 | locus YCL061C, strain MRC1, active compounds read low 1.01 | locus YCL069W, strain vba3, active compounds read low 1.02 | locus YCR088W, strain abp1, active compounds read low 1.02 | locus YDL005C, strain med2, active compounds read low 1.02 | locus YDL035C, strain GPR1, active compounds read low 1.01 | locus YDL040C, strain nat1, active compounds read low 1 | locus YDL074C, strain BRE1, active compounds read low 1.04 | locus YDL101C, strain DUN1, active compounds read low 1.01 | locus YDL134C, strain PPH21, active compounds read low 1.04 | locus YDL185W, strain tfp1, active compounds read low 0.992 | locus YDL192W, strain arf1, active compounds read low 1.02 | locus YDR001C, strain nth1, active compounds read low 1.01 | locus YDR069C, strain doa4, active compounds read low 0.998 | locus YDR101C, strain arx1, active compounds read low 1.02 | locus YDR137W, strain rgp1, active compounds read low 1.05 | locus YDR159W, strain sac3, active compounds read low 0.969 | locus YDR162C, strain NBP2, active compounds read low 1.03 | locus YDR195W, strain ref2 0.977 | locus YDR297W, strain sur2, active compounds read low 1.01 | locus YDR318W, strain mcm21, active compounds read low 1.01 | locus YDR334W, strain swr1, active compounds read low 1.02 | locus YDR335W, strain msn5, active compounds read low 1.01 | locus YDR388W, active compounds read low 1.01 | locus YDR392W, strain spt3, active compounds read low 0.816 | locus YDR502C, strain sam2, active compounds read low 1.01 | locus YEL003W, strain gim4, active compounds read low 1.01 | locus YEL037C, strain rad23, active compounds read low 1.01 | locus YEL061C, strain CIN8 (second series), active compounds read low 1.02 | locus YEL061C, strain CIN8, active compounds read low 1.01 | locus YER015W, strain faa2, active compounds read low 1.01 | locus YER016W, strain bim1, active compounds read low 1.02 | locus YER110C, active compounds read low 1.02 | locus YER111C, strain swi4, active compounds read low 1.01 | locus YER155C, strain BEM2 (second series), active compounds read low 0.99 | locus YER155C, strain BEM2, active compounds read low 0.993 | locus YER167W, strain BCK2, active compounds read low 1.02 | locus YFR010W, strain ubp6, active compounds read low 1.01 | locus YGL078C, strain dbp3, active compounds read low 1.01 | locus YGL086W, strain mad1, active compounds read low 0.999 | locus YGL167C, strain pmr1, active compounds read low 1.02 | locus YGL173C, strain kem1, active compounds read low 1.01 | locus YGL227W, strain vid30, active compounds read low 1.01 | locus YGL240W, strain doc1, active compounds read low 0.992 | locus YGL248W, strain PDE1, active compounds read low 1.01 | locus YGL253W, strain hxk2, active compounds read low 0.989 | locus YGR135W, strain pre9, active compounds read low 1.03 | [6] 1.01 | locus YGR252W, strain gcn5, active compounds read low 1.03 | locus YHR013C, strain ard1, active compounds read low 0.981 | locus YHR027C, strain rpn1, active compounds read low 1.03 | [15] 1.01 and 0.983 | locus YHR079C, strain IRE1 (second series), active compounds read low 1 | [16] 0.97 | locus YHR094C, strain hxt1, active compounds read low 1.01 | locus YHR129C, strain ARP1, active compounds read low 1.02 | locus YHR142W, strain chs7, active compounds read low 1.04 | locus YHR200W, strain rpn10, active compounds read low 1.01 | locus YIL066C, strain RNR3, active compounds read low 1 | locus YIL073C, strain SPO22, active compounds read low 0.995 | locus YIL125W, strain kgd1, active compounds read low 0.999 | locus YIR030C, strain dcg1, active compounds read low 0.992 | locus YJL092W, strain hpr5, active compounds read low 1.01 | locus YJL095W, strain BCK1 (second series), active compounds read low 1.03 | [17] 1.04 and 0.989 | locus YJL115W, strain asf1, active compounds read low 1.02 | locus YJL129C, strain trk1, active compounds read low 1.08 | locus YJL134W, strain LCB3, active compounds read low 1.01 | locus YJL154C, strain vps35, active compounds read low 1.01 | locus YJL164C, strain tpk1, active compounds read low 0.992 | locus YJL166W, strain qcr8, active compounds read low 1.02 | locus YJL168C, strain set2, active compounds read low 1.01 | locus YJL187C, strain SWE1 (second series), active compounds read low 1.03 | locus YJL187C, strain SWE1, active compounds read low 1.01 | locus YJR043C, strain POL32, active compounds read low 1.04 | [18] 0.954 | locus YJR075W, strain HOC1, active compounds read low 1.03 | locus YKL009W, strain mrt4, active compounds read low 1.02 | locus YKL068W, active compounds read low 0.999 | locus YKL085W, strain MDH1 (second series), active compounds read low 0.997 | locus YKL085W, strain MDH1, active compounds read low 0.997 | locus YKL160W, strain elf1, active compounds read low 1.02 | locus YKL190W, strain CNB1, active compounds read low 1.01 | locus YKR001C, strain vps1, active compounds read low 1.02 | locus YKR026C, strain gcn3, active compounds read low 1.02 | locus YKR091W, strain srl3, active compounds read low 1.02 | locus YLL001W, strain dnm1, active compounds read low 1.07 | locus YLL026W, active compounds read low 1.01 | locus YLL041C, strain sdh2, active compounds read low 1 | locus YLR027C, strain aat2, active compounds read low 0.998 | locus YLR039C, strain RIC1, active compounds read low 1.12 | locus YLR058C, strain SHM2, active compounds read low 1.01 | locus YLR102C, strain apc9, active compounds read low 1 | [19] 0.991 | locus YLR221C, strain rsa3, active compounds read low 1.04 | locus YLR258W, strain gsy2, active compounds read low 1 | locus YLR262C, strain YPT6 (second series), active compounds read low 1.05 | locus YLR262C, strain YPT6, active compounds read low 1.19 | locus YLR268W, strain sec22, active compounds read low 1.02 | locus YLR320W, strain mms22, active compounds read low 1.06 | locus YLR330W, strain CHS5, active compounds read low 1.01 | locus YLR342W, strain FKS1 (second series), active compounds read low 1.03 | locus YLR342W, strain FKS1, active compounds read low 1.02 | locus YLR357W, strain rsc2, active compounds read low 1.02 | locus YLR370C, strain arc18, active compounds read low 1.03 | locus YLR371W, strain rom2, active compounds read low 1 | locus YLR384C, strain iki3, active compounds read low 1.02 | locus YLR418C, strain cdc73, active compounds read low 0.991 | locus YML016C, strain PPZ1, active compounds read low 1.01 | locus YML032C, strain rad52, active compounds read low 1.01 | locus YML120C, strain ndi1, active compounds read low 1.05 | locus YML124C, strain tub3, active compounds read low 1.01 | locus YMR058W, strain fet3, active compounds read low 1.01 | locus YMR078C, strain ctf18, active compounds read low 0.996 | locus YMR125W, strain sto1, active compounds read low 1.04 | locus YMR129W, active compounds read low 1.01 | locus YMR205C, strain PFK2, active compounds read low 1.02 | locus YMR223W, strain ubp8, active compounds read low 1.01 | locus YMR231W, strain pep5, active compounds read low 1 | locus YMR263W, strain SAP30, active compounds read low 1.01 | [7] 1.03 | locus YNL067W, strain RPL9B, active compounds read low 1.03 | locus YNL071W, strain lat1, active compounds read low 1.01 | [8] 1.01 | [20] 0.944 | locus YNL209W, strain ssb2, active compounds read low 1.02 | locus YNL233W, strain BNI4, active compounds read low 1.02 | locus YNL248C, strain rpa49, active compounds read low 0.969 | locus YNL250W, strain rad50, active compounds read low 1.01 | locus YNL271C, strain bni1, active compounds read low 0.999 | locus YNL298W, strain CLA4, active compounds read low 1.01 | locus YNL307C, strain MCK1, active compounds read low 1.01 | locus YNL322C, strain KRE1 (second series), active compounds read low 1.02 | locus YNR049C, strain mso1, active compounds read low 1.01 | locus YNR052C, strain pop2, active compounds read low 1 | locus YOL006C, strain TOP1, active compounds read low 0.963 | locus YOL012C, strain htz1 0.928 | locus YOL147C, strain pex11, active compounds read low 1 | locus YOR001W, strain rrp6, active compounds read low 0.96 | locus YOR061W, strain CKA2, active compounds read low 1.02 | locus YOR069W, strain VPS5, active compounds read low 1.01 | locus YOR070C, strain gyp1, active compounds read low 1.03 | locus YOR080W, strain dia2, active compounds read low 1.02 | locus YOR083W, strain WHI5, active compounds read low 1.03 | locus YOR106W, strain vam3, active compounds read low 1.04 | locus YOR136W, strain idh2, active compounds read low 1.02 | locus YOR144C, strain elg1, active compounds read low 1.01 | locus YOR184W, strain ser1, active compounds read low 1.06 | [21] 0.96 | locus YOR265W, strain rbl2, active compounds read low 1.01 | locus YOR270C, strain vph1, active compounds read low 1.13 | locus YOR290C, strain snf2, active compounds read low 1.07 | locus YOR316C, strain cot1, active compounds read low 1.02 | locus YPL051W, strain arl3, active compounds read low 0.978 | locus YPL078C, strain atp4, active compounds read low 0.997 | locus YPL106C, strain sse1, active compounds read low 1.06 | locus YPL240C, strain hsp82, active compounds read low 1.03 | [14] 1.01 | [22] 0.986 | locus YPR119W, strain clb2, active compounds read low 1.01 | locus YPR141C, strain kar3, active compounds read low 1.01 | locus YPR163C, strain tif3, active compounds read low 1.03 | locus YPR167C, strain met16, active compounds read low 1.01 | strain wtn01, active compounds read low 1.01

CN(C)CC[C@@H](c1ccc(Br)cc1)c1ccccn1
inactive: [2] 1.05 | [3] 0.993 | [4] 0.97 | [5] 0.99 | locus YGR078C, strain PAC10, active compounds read low 0.991 | [7] 1.01 | [8] 0.984 | [9] 0.988 | [10] 0.928 | [11] 0.985 | [12] 0.983 | [13] 0.912 | locus YPL055C, strain LGE1, active compounds read low 1

CCN(CC)CCOCCOC(=O)C(CC)(CC)c1ccccc1
inactive: [15] 0.99 | [16] 1.01 | [17] 0.988 | [18] 0.902 | [19] 1.03 | [20] 0.908 | [21] 0.993 | [22] 0.972
